# Measured values from PubChem BioAssay (NCI).
# This is part of a sample that, as a whole, favours compounds with a hit. Of some 83,000 tested, about 20% had one in any assay.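 Note: values are percent growth. 100 is the growth of untreated cells, values between 100 and 0 indicate rising inhibition; between -100 and 0 indicates cell death.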 Active and inactive are the calls of the source.
# System: OVCAR-8 ovarian
# Assay: NCI-60 one-dose screen, 48 h (100 = growth as untreated, 0 = no growth, -100 = all killed)
# Details: 10 µM unless noted
# Procedure: Growth inhibition of the OVCAR-8 human tumor cell line is measured as a screen for anti-cancer activity. Cells are grown in 96 well plates and exposed to the test compound for 48 hours. Compounds are tested at a single concentration, which is 10^-5 M for most compounds. The reported endpoint is percent growth (GI% or GIPRCNT), where numbers from 0 - 100% represent growth inhibition, and numbers from -100% - 0 represent cell death. For example, a value of 40 represents 60% growth inhibition. A value of 0 means no net growth occurred over the course of the experiment. A value of -40 indicates 40% of cells at the beginning of the experiment died by the end of the experiment. A value of -100 means all cells are dead at the end of the experiment.
# NCI-60 Human Tumor Cell Lines Screen was performed using the standard one-dose NCI protocol, which is described in more detail at https://dtp.cancer.gov/discovery_development/nci-60/default.htm.
# Compounds with GIPRCNT values below 10 were considered active. Activity score was based on GIPRCNT using the following formula: […]
# Score is 0 for GIPRCNT values of 100 or above, 50 for GIPRCNT values of 0, and 100 for GIPRCNT values of -100.
row,SMILES,growth
1,O=c1[nH]c2ccccc2cc1CSc1nccc(-c2ccc3ccccc3c2)n1,79.6% (inactive)
2,COc1cc2oc(-c3cccc(C(=O)Nc4ccc(Cl)cc4)c3)cc(=O)c2c(OCC(=O)N[C@@H](Cc2ccccc2)C(=O)O)c1OC,106% (inactive)
3,Nc1cccc(SCc2cc3ccccc3[nH]c2=O)c1,56.7% (inactive)
4,C=C1CCC2C3(C)COC(c4ccc(F)cc4)OC3CCC2(C)C1C/C=C1/C(=O)OCC1O (stereo not given),-61.5% (active)
5,CCN(CC)c1ccc(/C=N/Nc2nc(-c3ccc(C)cc3)cs2)c(O)c1,86.8% (inactive)
6,COc1ccc(-c2nnc3ccc(N/N=C/c4ccc(C)cc4)nn23)cc1,41.4% (inactive)
7,CCOC(=O)c1ccc(Nc2nc(NN)nc(-c3ccc(OC)cc3)c2C#N)cc1,116% (inactive)
8,C#CCOc1cc(N(CC)CC)ccc1C(C(=O)NC(C)(C)C)N(C(=O)C1CCc2cc(F)ccc2O1)c1ccc(F)c(Cl)c1 (stereo not given),69% (inactive)
9,Cc1ccc(/C=C/c2n(Cc3ccc4ccccc4c3)c3ccccc3[n+]2Cc2ccc3ccccc3c2)cc1,-59.8% (active)
10,CC(=O)c1cc(C(=O)c2ccccc2)n2c1ccc1ccccc12,99% (inactive)
11,CC(C)CSc1nc(NCCc2c[nH]c3ccccc23)c(C#N)c(-c2ccc(F)cc2)n1,59.5% (inactive)
12,COc1ccc(C(=O)/C=C/c2ccccc2Br)cc1S(N)(=O)=O,-64.5% (active)
13,O=c1[nH]c2ccc(Cl)cc2cc1CSc1nccc(-c2ccc(Cl)cc2)n1,42.9% (inactive)
14,c1ccc(-c2csc(Nc3cccc(Nc4nc(-c5ccccc5)cs4)c3)n2)cc1,39.9% (inactive)
15,COc1ccc(NC(=O)Cn2c3c(sc2=O)[C@H]2[C@@H](O)[C@@H](O)[C@H](O)[C@@H]2CS3)cc1,103% (inactive)
16,CN(C)CCCNC(=O)c1cc(NC(=O)c2cc(NC(=O)c3ccc(C#Cc4ccccc4)cc3)cn2C)cn1C,-0.647% (active)
17,Cc1cc2nc3c4ccccc4n(CCNCCN(C)C)c3nc2cc1C,24.2% (inactive)
18,C=C1CC[C@@H]2[C@]3(C)COC(c4cn[nH]c4-c4ccc(F)cc4)O[C@@H]3CC[C@@]2(C)[C@@H]1C/C=C1/C(=O)OCC1O (stereo not given in full),1.2% (active)
19,CCCCCCCS(=O)(=O)N1CCCC(C(=O)Nc2nc3ccc(NC(=O)c4ccc(F)c(OC)c4F)cc3s2)C1 (stereo not given),6.24% (active)
20,N=C1N=C(SCc2nc3ccccc3[nH]2)NC(=O)/C1=C/c1ccc(Cl)cc1,102% (inactive)

row,SMILES,growth
1,CC(C)Sc1nc(NCCc2c[nH]c3ccccc23)c(C#N)c(-c2ccc(F)cc2)n1,57.3% (inactive)
2,COc1cc(C2CC(c3ccc(S(=O)(=O)NCCNc4nc(Nc5ccc(F)cc5)nc(N(C)C)n4)cc3)=Nc3c(N)nc(N)nc3N2)cc(OC)c1OC (stereo not given),93.1% (inactive)
3,CC(=O)Oc1ccccc1C(=O)[Se]CC(=O)Nc1cccc(C(F)(F)F)c1,-46.6% (active)
4,CC1=C(C(=O)c2ccccc2)C(c2cccc3ccccc23)n2c(nc3ccccc32)N1 (stereo not given),38.3% (inactive)
5,COc1cccc(-c2c(C#N)c(-c3ccc(Cl)cc3)nc3n[nH]c(-c4ccc(Cl)cc4)c23)c1,48.3% (inactive)
6,CN1CCN(c2ccc(C(=O)/C=C/c3cc(C(F)(F)F)cc(C(F)(F)F)c3)cc2)CC1,-93.4% (active)
7,CCOC(=O)C1=C(N)N(c2ccccc2)C2=C(C(=O)CC(C)(C)C2)C1c1ccc([N+](=O)[O-])cc1 (stereo not given),103% (inactive)
8,C=C1CCC2C3(C)COC(c4cccc(F)c4)OC3CCC2(C)C1C/C=C1/C(=O)OCC1O (stereo not given),-52.2% (active)
9,O=C(CN1C(=O)/C(=C/c2ccccc2Cl)SC1=S)N1CCOCC1,97.1% (inactive)
10,NS(=O)(=O)c1ccc(-n2cc(-c3cccc(NC(=O)c4cc(Cl)cc(Cl)c4)c3)nn2)cc1,26.8% (inactive)
11,COc1ccc2cc([C@H](C)C(=O)N/N=C/c3ccc(Br)cc3)ccc2c1,105% (inactive)
12,CCCSc1nc(Nc2ccc(S(N)(=O)=O)cc2)c(C#N)c(-c2ccc(Cl)cc2)n1,15.2% (inactive)
13,CCCCNC(=S)Nc1ccc(OCc2nc3ccccc3[nH]2)cc1,59.3% (inactive)
14,CCOC(=O)C1=C(N)N(c2ccccc2)C2=C(C(=O)CC(C)(C)C2)C1c1cccc(Cl)c1Cl (stereo not given),59.4% (inactive)
15,OCC1(CCCc2ccccc2)CCCN(c2nccc3ccccc23)C1 (stereo not given),23.1% (inactive)
16,COc1cc(/C=C/C(=O)c2ccc(C)cc2)ccc1Oc1nc(Nc2ccc(F)cc2)nc(N(C)C)n1,38% (inactive)
17,CCN1C(=O)N(CC)C2NNC(Sc3c(C(=O)O)c4ccccc4n(C4CCCC4)c3=O)=NC21 (stereo not given),4.93% (active)
18,CN1CCN(c2ccc3c(c2)nc(NNC(=O)c2ncccn2)c2cccn23)CC1,-4.43% (active)
19,CN(C)c1nc(NCCNS(=O)(=O)c2ccc(C3=Nc4c(N)nc(N)nc4NC(c4ccc(Cl)cc4)C3)cc2)nc(Nc2ccc(F)cc2)n1 (stereo not given),46.2% (inactive)
20,COc1ccc(-c2nc3cc(C)ccc3n2CC(=O)N=Nc2c(O)[nH]c3ccc(Cl)cc23)cc1,-74.8% (active)
